# According to the supplement of paper PMC8975748:
# Where a name gives a salt, the structure may show the parent alone.
# Test system: Saccharomyces cerevisiae BY4741 SeMeCo community
# Assay: z-score of subpopulation abundance vs DMSO median, subpopulation auxotrophic for M; higher = larger share of this subpopulation than in DMSO controls
# Conditions: 10 µM; 24 h; SM minimal medium; subpopulation (auxotrophy): M
# Method: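 Fluorescent four-plasmid SeMeCo (self-establishing metabolically cooperating S. cerevisiae BY4741 community; plasmids pH-mRuby2, pL-mWasabi, pU-eCFP, pM-TagRFP657) was grown 24 h in minimal SM medium with each Selleck FDA-approved drug at 10 µM in 384-well plates. Cells were fixed and imaged by high-content confocal microscopy. For each auxotrophic subpopulation (and the prototroph), a z-score gives the deviation from the DMSO vehicle-control population median.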
row,SMILES,z-score of subpopulation abundance
1,COc1cccc2c1C(=O)c1c(O)c3c(c(O)c1C2=O)C[C@@](O)(C(C)=O)C[C@@H]3O[C@H]1C[C@H](N)[C@H](O)[C@H](C)O1 [Daunorubicin HCl],-4.78
2,Oc1ccc(C2CNCCc3c2cc(O)c(O)c3Cl)cc1 (stereo not given) [Fenoldopam mesylate],1.31
3,O=C(O)c1cccnc1Nc1cccc(C(F)(F)F)c1 [Niflumic acid],0.7
4,COc1ccc(-c2nc3cc(C4=NNC(=O)CC4C)ccc3[nH]2)cc1 (stereo not given) [Pimobendan],0.83
5,CCCCCCCCN=C(N)NC(N)=NCc1ccc(Cl)c(Cl)c1 [Olanexidine Hydrochloride semihydrate],-3.65
6,c1ccc2[nH]c(-c3cscn3)nc2c1 [Thiabendazole],0.77
7,CCOC(=O)c1ccc(N)cc1 [Benzocaine],1.02
8,NC(=O)c1ncn([C@@H]2O[C@H](CO)[C@@H](O)[C@H]2O)n1 [Ribavirin],-0.5
9,Nc1ccc(S(=O)(=O)Nc2cnc3ccccc3n2)cc1 [Sulfaquinoxaline sodium],1.16
10,O=C(O)CCC(=O)OC[C@@H](NC(=O)C(Cl)Cl)[C@H](O)c1ccc([N+](=O)[O-])cc1 [Chloramphenicol sodium succinate],0.71
11,COc1cc2c(cc1OC)C(=O)C(CC1CCN(Cc3ccccc3)CC1)C2 (stereo not given) [Donepezil],1.61
12,CC[C@H]1OC(=O)[C@H](C)[C@@H](O[C@H]2C[C@@](C)(OC)[C@@H](O)[C@H](C)O2)[C@H](C)[C@@H](O[C@@H]2O[C@H](C)C[C@H](N(C)C)[C@H]2O)[C@](C)(O)C[C@@H](C)/C(=N\OCOCCOC)[C@H](C)[C@@H](O)[C@]1(C)O [Roxithromycin],0.34
13,CC(=O)N1CCN(c2ccc(OCC3COC(Cn4ccnc4)(c4ccc(Cl)cc4Cl)O3)cc2)CC1 (stereo not given) [Ketoconazole],-1.31
14,Nc1ccc(S(=O)(=O)Nc2ncccn2)cc1 [Sodium sulfadiazine],0.4
15,COC(=O)C1=C(C)NC(C)=C(C(=O)OC)C1c1ccccc1[N+](=O)[O-] [Nifedipine],0.13
16,CC1=C(C(=O)O)N2C(=O)[C@@H](NC(=O)[C@H](N)C3=CCC=CC3)[C@H]2SC1 [Cefradine],-0.36
17,Cc1ccc(C(=O)C(C)CN2CCCCC2)cc1 (stereo not given) [Tolperisone HCl],0.72
18,Clc1ccc(CCC(Cn2ccnc2)Sc2c(Cl)cccc2Cl)cc1 (stereo not given) [Butoconazole nitrate],-9.08
19,C[C@]12CCC3=C4CCC(=O)C=C4CC[C@H]3[C@@H]1CC[C@@]2(O)CC#N [Dienogest],-0.36
20,NC12CC3CC(CC(C3)C1)C2 [Amantadine HCl],0.52

row,SMILES,z-score of subpopulation abundance
1,O=c1[nH]cnc2c1ncn2[C@@H]1O[C@H](CO)[C@@H](O)[C@H]1O [Isoprinosine],-0.21
2,Nc1ccc2cc3ccc(N)cc3nc2c1 [Proflavine Hemisulfate],6.69
3,NC(=NCCCCCCN=C(N)N=C(N)Nc1ccc(Cl)cc1)N=C(N)Nc1ccc(Cl)cc1 [Chlorhexidine?2HCl],-3.42
4,CN1CCCN=C1/C=C/c1cccs1 [Pyrantel Pamoate],1.45
5,CC(C)[N+](C)(CCOC(=O)C1c2ccccc2Oc2ccccc21)C(C)C [Propantheline bromide],1.26
6,CC1(C)S[C@@H]2[C@H](NC(=O)Cc3ccccc3)C(=O)N2[C@H]1C(=O)O [Penicillin G Sodium],-0.8
7,Cc1c(Nc2ncccc2C(=O)O)cccc1C(F)(F)F [Flunixin Meglumin],-0.95
8,Nc1ccc(S(=O)(=O)NC(=O)c2ccccc2)cc1 [Sulfabenzamide],-0.05
9,Cc1nc2n(c(=O)c1CCN1CCC(c3noc4cc(F)ccc34)CC1)CCCC2O (stereo not given) [Paliperidone],0.41
10,Nc1nc(N)c2nc(-c3ccccc3)c(N)nc2n1 [Triamterene],4.86
11,CC1(C)S[C@@H]2[C@H](NC(=O)Cc3ccccc3)C(=O)N2[C@H]1C(=O)O [Benzylpenicillin potassium],-0.08
12,CC1(C)S[C@@H]2[C@H](NC(=O)[C@H](N)c3ccccc3)C(=O)N2[C@H]1C(=O)OCOC(=O)[C@@H]1N2C(=O)C[C@H]2S(=O)(=O)C1(C)C [Sultamicillin],0.2
13,CC(C)C(=O)Oc1ccc(CO)cc1[C@H](CCN(C(C)C)C(C)C)c1ccccc1 [Fesoterodine Fumarate],0
14,CN(C)CCCN1c2ccccc2Sc2ccc(Cl)cc21 [Chlorpromazine HCl],0.41
15,CCCN(CCC)CCc1cccc2c1CC(=O)N2 [Ropinirole HCl],-0.4
16,COc1cc([C@@H]2c3cc4c(cc3[C@@H](O[C@@H]3O[C@@H]5CO[C@@H](C)O[C@H]5[C@H](O)[C@H]3O)[C@H]3COC(=O)[C@H]23)OCO4)cc(OC)c1O [Etoposide],0.21
17,CN(C)C[C@@H]1CCn2cc(c3ccccc32)C2=C(C(=O)NC2=O)c2cn(c3ccccc23)CCO1,-0.34
18,CO[C@@H]1[C@@H](O[C@@H]2O[C@H](C)[C@@H](O[C@H]3C[C@@](C)(O)[C@@H](O)[C@H](C)O3)[C@H](N(C)C)[C@H]2O)[C@@H](CC=O)C[C@@H](C)[C@@H](O[C@H]2CC[C@H](N(C)C)[C@@H](C)O2)/C=C/C=C/C[C@@H](C)OC(=O)C[C@H]1OC(C)=O [Acetylspiramycin (ASPM)],-0.27
19,O=C(Cn1cnnn1)N[C@@H]1C(=O)N2C(C(=O)O)=C(CSc3nncs3)CS[C@H]12 [Ceftezole],-1.1
20,O=c1n(CCCN2CCN(c3cccc(Cl)c3)CC2)nc2ccccn12 [Trazodone HCl],2.19
